Measured values as given in the GenesisPotency data set.
The campaign covered roughly 290,000 compounds. About 3,000 (1%) were called active. No stated cut-off is given here; in the data, active means inhibition mostly above about 36% (no sharp cut-off); inactive means mostly below about 34%. The sample as a whole holds a higher share of actives than the screen did.

These molecules were tested against T1, Nucleotide-binding oligomerization domain-containing protein 1, Homo sapiens (UniProt Q9Y239) (assay: inhibition of NOD1-driven NF-kB reporter – cell-based, luminescence, uHTS, primary screen (AID 1578)).
T1 sequence (whole entry): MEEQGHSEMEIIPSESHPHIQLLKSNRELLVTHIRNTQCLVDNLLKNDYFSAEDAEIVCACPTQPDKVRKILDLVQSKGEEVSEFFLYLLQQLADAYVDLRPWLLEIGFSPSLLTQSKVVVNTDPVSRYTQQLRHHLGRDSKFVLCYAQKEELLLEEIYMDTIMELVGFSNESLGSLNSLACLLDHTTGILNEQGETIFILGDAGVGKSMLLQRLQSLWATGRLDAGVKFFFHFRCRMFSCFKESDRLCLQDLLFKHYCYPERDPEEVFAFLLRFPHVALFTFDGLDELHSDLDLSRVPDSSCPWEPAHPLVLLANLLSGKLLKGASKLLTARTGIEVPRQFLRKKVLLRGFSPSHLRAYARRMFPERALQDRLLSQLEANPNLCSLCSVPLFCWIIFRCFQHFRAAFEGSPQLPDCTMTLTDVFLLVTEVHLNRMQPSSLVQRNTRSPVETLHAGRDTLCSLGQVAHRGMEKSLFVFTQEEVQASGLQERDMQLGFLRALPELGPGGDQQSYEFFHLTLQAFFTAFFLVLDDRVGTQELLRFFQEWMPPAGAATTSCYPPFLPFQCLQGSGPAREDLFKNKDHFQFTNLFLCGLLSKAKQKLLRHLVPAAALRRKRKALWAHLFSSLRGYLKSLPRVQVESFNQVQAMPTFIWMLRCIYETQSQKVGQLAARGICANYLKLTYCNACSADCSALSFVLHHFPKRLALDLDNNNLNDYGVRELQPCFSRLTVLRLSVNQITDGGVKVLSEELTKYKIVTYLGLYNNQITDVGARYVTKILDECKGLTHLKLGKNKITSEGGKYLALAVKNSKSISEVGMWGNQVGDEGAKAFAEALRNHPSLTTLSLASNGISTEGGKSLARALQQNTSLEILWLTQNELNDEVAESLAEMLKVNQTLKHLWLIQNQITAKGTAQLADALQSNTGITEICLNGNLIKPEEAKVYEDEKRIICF

outcome, active:
Cc1cccc(/C=C(\c2nc3ccccc3[nH]2)S(=O)(=O)c2ccccc2)c1
O=S(=O)(/C(=C/c1ccc(C(F)(F)F)cc1)c1nc2ccccc2[nH]1)c1ccccc1
CC(C)c1ccc(/C=C(\c2nc3ccccc3[nH]2)S(=O)(=O)c2ccccc2)cc1
Cc1ccc(Cc2cnc(N3C(=N)SC(c4ccccc4)C3=O)s2)cc1 (stereo not drawn)
N=C1SC(c2ccccc2)C(=O)N1c1ncc(Cc2ccccc2Cl)s1 (stereo not drawn)
N=C1SC(c2ccccc2)C(=O)N1c1ncc(Cc2ccccc2)s1 (stereo not drawn)
CCOc1ccc2nc(SCc3ccc(CC(=O)O)cc3)c(C#N)cc2c1
Cc1nc2ccc(NS(=O)(=O)c3ccc4c(c3)OCCO4)cc2s1
CSc1nc2ccc(NS(=O)(=O)c3ccc4c(c3)OCCO4)cc2s1
Cc1nc2ccc(NS(=O)(=O)c3c(C)c(C)cc(C)c3C)cc2s1
O=C(CCl)Nc1cc(SCC(O)CO)cc([N+](=O)[O-])c1 (stereo not drawn)
COc1ccc(-c2cc3nc(CCl)[nH]c(=O)c3s2)cc1
COc1ccc(-n2c(C)c(C(C)=O)c3cc(OC(C)=O)ccc32)cc1
O=C(NCc1ccco1)c1sc(=S)n2c1[nH]c(=O)c1ccccc12
Cn1nccc1C(=O)NC1CCCc2c1cnn2-c1ccc(F)cc1F (stereo not drawn)
O=C(c1cc(COc2cccc3cnccc23)on1)N1CCC(c2ccccc2Cl)C1 (stereo not drawn)
Cc1[nH]c(=O)c(C(=O)/C=C/c2ccccc2)c2c1CCCC2
Cc1ccc(NC(=O)c2ccccc2NS(=O)(=O)c2ccc(Cl)s2)cc1S(=O)(=O)N1CCOCC1
COc1ccc(N(C(=O)CCl)C(C(=O)NCCc2ccccc2)c2cccs2)cc1 (stereo not drawn)
CC(Oc1ccc(Br)cc1)c1nc2c3ccccc3nc(=S)n2[nH]1 (stereo not drawn)
CCc1c(C)sc2nc(C(C)C)nc(SCC(=O)N3CCc4ccccc4C3)c12
Cc1ccc(C(=O)NC(C#N)=C(Cl)Cl)cc1
Cc1csc2ncnc(N3CCN(C(=S)Nc4ccc(C(F)(F)F)cc4)CC3)c12
O=C(Nc1ccccc1C(=O)Nc1nnc(C(F)(F)F)s1)c1ccccc1
Cc1ccc(S(=O)(=O)Nc2ccccc2C(=O)Nc2nc(-c3ccc(F)cc3)cs2)cc1
N=C1S/C(=C\c2ccco2)C(=O)N1c1nccs1
O=c1cc(CSc2nnc(-c3cccs3)n2Cc2ccccc2)nc2sc3ccccc3n12
COc1ccc(OC)c(CCNC(=O)C(C)n2nc(C)c3c(C)n(-c4ccc(C)cc4)nc3c2=O)c1 (stereo not drawn)
CC(Nc1ncnc2ccccc12)c1ccccc1 (stereo not drawn)
Cc1ccc(Cc2c(C)c(C#N)c3[nH]c4ccccc4n3c2=O)cc1
N#C/C(=C\c1ccc(O)c([N+](=O)[O-])c1)c1nc2ccccc2s1
CCN(CC)S(=O)(=O)c1ccc(C(=O)Nc2ccc(Cc3ccncc3)cc2)cc1
N=C1SCC(=O)N1c1ncc(Cc2ccccc2Cl)s1
COc1ccc(-c2cc(=O)oc3c(C)c(O)ccc23)cc1
O=[N+]([O-])c1cc(Cl)c(O)c2ncccc12
COCC1CCN(C(=O)c2cc(COc3cccc4cnccc34)on2)CC1
Br.CCCCCCCCn1c2c(c(=N)c3ccccc31)CCC2
Cc1ccc(CSC(Nc2ccc(F)cc2)=C(C#N)C#N)cc1
S=c1[nH]nc(C2CCCCC2)n1/N=C/c1ccncc1
Cc1cccc2cc(/C=N/NC(=O)c3ccccc3O)c(Cl)nc12
C=C(C)C(=O)O[C@H]1C/C(C)=C\C(=O)/C=C(\C)[C@H](O)[C@@H]2OC(=O)C(=C)[C@@H]21
Br.CCCCCCCCCn1ccc(=N)cc1
Cc1sc2ncnc(Sc3nnnn3-c3ccccc3)c2c1C
O=C(Sc1cccc2cccnc12)c1ccccc1Br
CC1CCC/C=C/C(=O)c2c(O)cc(O)cc2CC(=O)O1 (stereo not drawn)
Cc1ccc(NC(=O)C2CCCN(c3ncnc4c3nc3n4CCCCC3)C2)nc1 (stereo not drawn)
CCCCOC(=O)c1[nH]c2c(c1C)C(=O)CC(c1cc(OC)c(OC)c(OC)c1)C2 (stereo not drawn)
CCOC(=O)N1CCN(C(=O)c2ccc(Cn3c(=S)[nH]c4cc5c(cc4c3=O)OCO5)cc2)CC1
CCCc1nnc(NC(=O)c2nc(S(=O)(=O)Cc3cccc(C)c3)ncc2Cl)s1
CN(Cc1ccccc1)C1=CC(=[N+]2CCCCC2)CC(C)(C)C1.[I-]
COc1ccc(-c2cncnc2-c2ccc(OC)cc2O)cc1
CCC(=O)Nc1cccc(C(=O)/C=C/c2cc(Br)ccc2OC)c1
CN(Cc1ccccc1)S(=O)(=O)c1nnc(NC(=O)c2ccc(F)cc2)s1
Br.CCCCCCCCn1ccc(=N)cc1
N#Cc1c2ccc(O)cc2n2ccccc12
Oc1c(I)cc(Cl)c2cccnc12
CC(NC(=O)OC(C)(C)C)C(=O)Oc1cc2oc(=O)cc(-c3ccccc3)c2cc1Cl (stereo not drawn)
CC(C)(C)c1ccc(-n2ncc3c2CCCC3NC(=O)C2(C(N)=O)CC2)cc1 (stereo not drawn)
C/C(=N\NC(=O)c1cc(-c2cccs2)nc2ccccc12)c1ccccn1
COc1cccc(C(=O)Oc2c(Br)cc(Br)cc2/C=N/NC(=O)c2cc(C)[nH]n2)c1
O=[N+]([O-])c1ccc(O)c(-c2cc(C(F)(F)F)nc(-c3ccccc3)n2)c1
COc1ccc(NS(=O)(=O)c2cccc(NC(=O)c3ccc(Cl)nc3)c2)cc1
O=C(Nc1nnc(-c2ccc(F)cc2)o1)c1cc(Cl)sc1Cl
Cc1ccc(-n2nc3c(=O)n(C(C)C(=O)NCCCc4ccccc4)nc(C)c3c2C)cc1 (stereo not drawn)
Br.O=[N+]([O-])c1ccc(N/N=C/c2sc(N3CCOCC3)nc2-c2ccccc2)c(S(=O)(=O)Nc2ccc(Cl)cc2)c1
C(=N\Nc1nc(-c2ccccn2)nc2ccccc12)/c1ccccc1
COc1ccc(-c2[nH]ncc2-c2ccc3c(c2)OCCO3)c(O)c1
COc1ccccc1NS(=O)(=O)c1cccc(NC(=O)c2sc3ccccc3c2Cl)c1
CCOC(=O)COc1ccc2ccccc2c1/C=C/[N+](=O)[O-]
Cc1nn(-c2ccccc2)c(Cl)c1C(=O)N1CCN(c2ncnc3c2cnn3-c2ccccc2)CC1
Cc1cc(-c2ccc(C)c(S(=O)(=O)N3CCN(c4ccc(F)cc4)CC3)c2)on1
CN(C)/C=C/c1c([N+](=O)[O-])c2ccc(O)cc2n1-c1ccccc1
COc1cccc2sc(Nc3nc(-c4ccccn4)cs3)nc12
C/C(=N\NC(=O)C(C)Oc1ccc([N+](=O)[O-])cc1)c1ccccn1 (stereo not drawn)
C/C(=N\NC(=O)COc1ccccc1-c1ccccc1)c1ccccn1
O=C(c1cc(COc2cccc3cnccc23)on1)N1CCCC(CCCO)C1 (stereo not drawn)
COc1ccc(OC)c(Nc2nc(N)nc(CCl)n2)c1
CCOC(=O)c1c(N2C(=O)Nc3cc(Cl)c(Cl)cc3N2O)sc2c1CCCCC2
CN(C)c1ccnc2sc3c(=O)n(Cc4ccccc4)cnc3c12
CCCCN(C)S(=O)(=O)c1ccc(C(=O)Nc2nnc(-c3cccs3)o2)cc1
Cc1cc(C(=O)NC2CCCc3c2cnn3-c2ccc(C(C)(C)C)cc2)nn1C (stereo not drawn)
COc1ccc(N(C(=O)CCl)C(C(=O)NC2CCCCC2)c2cccnc2)cc1 (stereo not drawn)
COc1cc(OC)cc(-c2nnc(NC(=O)c3ccc4c(c3)OCCO4)o2)c1
O=C(NCCc1ccccc1F)c1ccc2c(c1)OCCO2
CCc1cc(C(=O)NC2CCCc3c2cnn3-c2cccc(C)c2C)n(C)n1 (stereo not drawn)
CCc1ccc(NC(=O)c2cnc(N3CCN(c4ccccn4)CC3)c3ccccc23)cc1
O=C(Nc1nnc(-c2ccccc2)o1)c1ccc(Cl)cc1
Br.CCCCCCCCn1c2c(c(=N)c3c1CCC3)CCCC2
CC(C)NC(=O)c1sc(=S)n2c1[nH]c(=O)c1ccc(C(=O)NCCc3ccc(Cl)cc3)cc12
COc1cc(Nc2nc3ccccc3nc2NS(=O)(=O)c2ccc([N+](=O)[O-])cc2)cc(OC)c1OC
O=C(Nc1ccccc1Cl)/C(Cl)=C(\Cl)S(=O)c1ccccc1 (stereo not drawn)
Cc1cc(Nc2cccc([N+](=O)[O-])c2)n2c(nc3ccccc32)c1C#N
Cc1cc(Nc2nc3ccccc3nc2Cl)n(-c2ccc([N+](=O)[O-])cc2)n1
COc1ccc2[nH]cc(C(=O)CCl)c2c1
CS(=O)(=O)Nc1ccccc1C(=O)Nc1cc(Cl)cc(Cl)c1
O=C(NC1CCCCC1)C(c1cccnc1)N(C(=O)CCl)c1cccc(Cl)c1 (stereo not drawn)
CCCS(=O)(=O)c1nnnn1-c1cccc(OC)c1
Nc1cc2ccncc2c2ccccc12
CN(C)S(=O)(=O)N1CCC(Oc2cccc(C(=O)NC3CCCCCC3)c2)CC1
C/C(=N\NC(=O)c1ccc(Cl)cc1)c1ccccn1
Cc1ccccc1CN1CCc2c(OCC(=O)N3CCCc4ccccc43)cccc2C1=O
C=CCn1c(Oc2ccc(C(=O)OC)cc2)nc2c1c(=O)n(C)c(=O)n2C
Cc1[nH]c(=O)c(C(=O)/C=C/c2ccccc2F)c2c1CCCC2
C/C(=N\Nc1nc2ccccc2[nH]1)c1ccccn1
CCCCNC(=O)c1sc(=S)n2c1[nH]c(=O)c1ccccc12
O=C(Oc1c(-c2ccccc2)c(=O)n2c3c(cccc13)CC2)c1ccc(Cl)cc1
O=C(Nc1nnc(-c2ccc3c(c2)CCCC3)o1)c1ccccc1Cl
COc1ccc(CNC(=O)c2cc3c(C)nc4ccccc4c3o2)c(OC)c1
